In the library only some 13% were active in any assay of this set; here they are far more common.
GBA activity = Glucocerebrosidase; purified enzyme, resorufin glucoside fluorescence (screen aimed at inhibitors), 20 min; Potency, µM; 48,000 compounds, 1.1% hits; AID 360, 2006; in the data active = potency below about 15 µM; inconclusive = mostly about 16 µM to 33 µM;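 also: potency is read from the fitted curve at half-maximal effect; the screen sought inhibitors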
Target sequence (P04062 whole entry, looked up): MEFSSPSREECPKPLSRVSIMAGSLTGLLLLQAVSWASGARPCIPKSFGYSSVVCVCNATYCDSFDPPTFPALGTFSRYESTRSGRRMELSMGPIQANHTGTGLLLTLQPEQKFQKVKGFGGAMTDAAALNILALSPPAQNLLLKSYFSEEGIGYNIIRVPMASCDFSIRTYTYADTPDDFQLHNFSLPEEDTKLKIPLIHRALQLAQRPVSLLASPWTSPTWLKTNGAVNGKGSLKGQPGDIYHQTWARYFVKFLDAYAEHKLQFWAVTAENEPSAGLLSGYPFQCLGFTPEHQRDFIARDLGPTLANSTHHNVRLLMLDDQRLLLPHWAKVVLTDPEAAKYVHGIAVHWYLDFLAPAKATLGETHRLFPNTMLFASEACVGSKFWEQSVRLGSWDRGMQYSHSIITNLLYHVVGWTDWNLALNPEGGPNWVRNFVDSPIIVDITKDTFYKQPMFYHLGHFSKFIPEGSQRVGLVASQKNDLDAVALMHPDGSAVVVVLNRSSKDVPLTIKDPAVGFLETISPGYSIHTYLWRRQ
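Compounds titrated against 0.2 nM normal enzyme, 30 uM resorufin beta-D-glucopyranoside substrate, citrate/phosphate buffer with taurocholate and tween-20, pH 5.9. Reaction ran 20 min at room temperature; fluorescence (Ex 548/Em 600) gave AC50.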
HADH2 inh = qHTS Assay for Inhibitors of HADH2 (Hydroxyacyl-Coenzyme A Dehydrogenase, Type II); Potency, µM (doses to about 57.1 µM), for the others: at the highest dose activity change, negative = inhibition, most hits filed as inhibitors; AID 886, 2007; 73,000 compounds, 3.4% hits; 3-hydroxyacyl-CoA dehydrogenase type-2 (Homo sapiens), Q99714; recombinant HADH2, NADH fluorescence, beta-hydroxybutyryl-CoA; also: potency is read from the fitted curve at half-maximal effect; % is scaled to controls: 0 for no effect and ±100 for the full control effect; nearly all actives have a fitted effect of over 60% in size
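Activity measured as NADH fluorescence gain (360/450 nm), taken as the change between first and last reads of a 4-min kinetic run. Conditions: pH 9.0 Tris buffer, 20 nM E. coli-expressed His-tagged enzyme, 1 mM NAD+, 90 uM beta-hydroxybutyryl-CoA; 15-min compound preincubation.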
AID923 = qHTS Assay for Allosteric/Competitive Inhibitors of Caspase-1: Spectroscopic Profiling in AFC Spectral Region | compound fluorescence, AFC spectral region (405/520 nm) | 75,000 compounds, 1.1% hits | Potency, µM (top dose mostly 57.5 µM), for inactives: top-dose fluorescence increase, actives largely listed as activators; also: potency is read from the fitted curve at half-maximal effect; 0% is about no effect
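Titrations up to 57 uM read every 20 sec for 3 min (405/520 nm) with 50 nM caspase 1 and 5 uM Ac-WEHD-AFC, pH 7.5 HEPES buffer. Fluorescence-vs-time intercept gave baseline, scaled against on-plate AFC standard.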
4MU fluor = qHTS Assay for Spectroscopic Profiling in 4-MU Spectral Region | compound autofluorescence, 340/450 nm, 4-MU equivalents; active compounds read high | max dye-equivalent concentration, M | 59,000 compounds, 11% hits | AID 589, 2007; in the data active = max dye-equivalent concentration above about 10 nM; inconclusive = mostly about 1.1 nM to 9.6 nM
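Compounds in 100 mM Tris, pH 8.0, sat 15 min at room temperature before fluorescence was read at 340 nm excitation/450 nm emission; a per-plate six-point 4-MU standard curve converted signals to dye-equivalent concentration at each compound concentration.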
A350 autofl = qHTS Assay for Spectroscopic Profiling in A350 Spectral Region | Compound autofluorescence, 340/450 nm, Alexa 350 dye-equivalents; active compounds read high | max dye-equivalent concentration, M | 59,000 compounds, 11% hits | AID 590, 2007; in the data active = max dye-equivalent concentration above about 10 nM; inconclusive = mostly about 1.1 nM to 9.6 nM
HSD17B inh = qHTS Assay for Inhibitors of HSD17B4, hydroxysteroid (17-beta) dehydrogenase 4; 3-hydroxyacyl-CoA dehydrogenase type-2 (Homo sapiens), Q99714; recombinant HSD17B10, NADH fluorescence kinetic; Potency, µM (top dose mostly 57.1 µM), for inactives: top-dose activity change, negative = inhibition, actives largely listed as inhibitors; 75,000 compounds, 7.6% hits; AID 893, 2007;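 also: the protocol describes HADH2 (HSD17B10) and not the HSD17B4 of the title; potency is read from the fitted curve at half-maximal effect; % is scaled to controls: 0 for no effect and ±100 for the full control effect; nearly all actives have a fitted effect of over 70% in size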
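Activity followed as NADH fluorescence increase (ex 360, em 450 nm) every 30 seconds for 4 min, using final 90 uM beta-hydroxybutyryl CoA and 1 mM NAD+. Recombinant His-tagged enzyme, 20 nM, pH 9.0 Tris buffer, 15 min compound preincubation.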
* marks the source's active call; other numbers are inactive results; [ ] = remark or other dose. Unless noted, calls follow the shape of the dose curve; as a rule, active = well fitted curve in the direction sought with a large enough effect; inconclusive = small, poorly fitted or top-dose-only effect, or another doubt; inactive = no such curve, though single readings can be large; an effect the other way counts as inactive or inconclusive.

Screening O=C(O)c1cc2c([nH]c1=O)CCCC2 returned GBA activity >77, HADH2 inh inconclusive, AID923 -2%, 4MU fluor 1.8e-08M*, A350 autofl 2.5e-08M* and HSD17B inh 32µM*.
`CCc1nnc(NC(=O)CSc2nnc(-c3ccc(O)cc3)n2-c2ccccc2)s1` gave GBA activity >77, HADH2 inh -26%, AID923 0%, 4MU fluor inactive, A350 autofl inactive and HSD17B inh 2%.
OC[C@H]1O[C@@H](n2cnc3c(NCc4ccccc4)ncnc32)[C@H](O)[C@@H]1O was read as AID923 0% and HSD17B inh 17%.
`COc1ccccc1NS(=O)(=O)c1ccc(NC(C)=O)cc1` gave GBA activity >77, HADH2 inh -6%, AID923 -1%, 4MU fluor inactive, A350 autofl inactive and HSD17B inh -1%.
CC(=O)Nc1ccc(S(=O)(=O)Nc2nc3ccccc3nc2N2CCCC2)cc1 was read as GBA activity >77, HADH2 inh 2%, AID923 -4%, 4MU fluor inconclusive, A350 autofl 1.1e-08M* and HSD17B inh -23%.
Screening CCCCn1c(=O)n(C)c(=O)c2c3c(sc21)COC(C)(C)C3 returned 4MU fluor 1.9e-08M* and A350 autofl 2.4e-08M*.
Cc1nc(N2CCOCC2)c2nc(-c3ccccc3)n(CCCN3CCCCC3C)c2n1 (centres undefined) was read as HADH2 inh -2%, AID923 0% and HSD17B inh 25µM*.
Screening CCOc1ccc(-c2nnc(SCC(=O)N(CC)CC)n2N)cc1 returned GBA activity >77, HADH2 inh 6%, AID923 -1%, 4MU fluor inactive, A350 autofl inactive and HSD17B inh 2%.
`CC1(C)CC(CC(=O)O)(c2ccccc2)CCO1` (centres undefined) gave HADH2 inh -1%, AID923 2% and HSD17B inh 12%.
Screening COc1ccc(NC(=O)N2CC3(CCN(C(=O)c4ccc(OC)cc4)CC3)C2)cc1 returned HADH2 inh -8%, AID923 5%, 4MU fluor inactive, A350 autofl inactive and HSD17B inh -1%.
Screening C=CCn1c(SCc2ccccc2C#N)nnc1-c1cc(Br)ccc1O returned HADH2 inh 6%, AID923 1%, 4MU fluor 1.6e-07M*, A350 autofl 1.6e-07M* and HSD17B inh 3%.
`COc1cc2cc(C(c3nnnn3C3CCCC3)N(C)C3CCCCC3)c(=O)[nH]c2cc1OC` (centres undefined) gave GBA activity >77, HADH2 inh -21%, AID923 3%, 4MU fluor 8.2e-08M*, A350 autofl 6.6e-08M* and HSD17B inh inconclusive.
Cc1[nH]c2ccc(F)cc2c(=O)c1SC(F)(F)C(F)F was read as GBA activity 9.5*, HADH2 inh -10%, AID923 2%, 4MU fluor inactive, A350 autofl inactive and HSD17B inh -22%.
CCCCC(CC)COCC1CO1 (centres undefined) was read as HADH2 inh -10%, AID923 -4% and HSD17B inh 2%.
Screening C=CCn1c(SCCC(=O)O)nnc1-c1cccs1 returned GBA activity >77, HADH2 inh 5%, AID923 -2%, 4MU fluor inactive, A350 autofl inactive and HSD17B inh 25µM*.
`Cc1noc(C)c1C(=O)N1CCC2(CC1)CCN(c1ccccn1)CC2` gave HADH2 inh inconclusive, AID923 -1%, 4MU fluor inactive, A350 autofl inactive and HSD17B inh 25µM*.

Screens (PubChem)
